Results filed as inconclusive are left out. The source made the active and inactive calls. Rule for the calls: active = hit-call score of the fitted dose curve at least 0.9, where 1 is the maximum; inconclusive = response in the unintended direction; inactive = score below 0.9.
What was measured:
[1] = biological target: Cellular tumor antigen p53 (Homo sapiens) (UniProt P04637); assay: TOX21_p53_BLA_p2_ratio: Tox21 HCT-116 p53 Agonism Beta-lactamase Assay, Ratio, Phase 2 (AID 2283592)
Summary of the method: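 An inducible beta-lactamase reporter in HCT116 cells signals p53 pathway activation. After 16 h chemical exposure at 37C, cells load CCF4-AM substrate for 2 h at room temperature; activity is the cleaved/uncleaved emission ratio relative to DMSO.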

[2] = TOX21_p53_BLA_p3_viability: Viability Assessment in the Tox21 HCT-116 p53 Agonism Beta-lactamase Assay, Phase 3 (AID 2283593);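 note: cells exposed to compound for 16 h before reading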
Summary of the method: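 HCT-116 cells (4000/well) rested 5 h at 37C, then got DMSO compounds by pin tool (217-fold dilution) for 16 h at 37C, 5% CO2. After the bla read, CellTiter-Glo was added and luminescence read at 30 min, room temperature.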

[3] = biological target: Cellular tumor antigen p53 (Homo sapiens) (UniProt P04637); assay: TOX21_p53_BLA_p3_ratio: Tox21 HCT-116 p53 Agonism Beta-lactamase Assay, Ratio, Phase 3 (AID 2283596)
Summary of the method: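 HCT116 p53-bla cells (4000/well) given compound in DMSO (217-fold dilution) after 5 h, incubated 16 h at 37C. CCF4-AM substrate 2 h at room temperature; 460/530 nm emission ratio, gain fitted against DMSO.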

[4] = TOX21_p53_BLA_p4_viability: Viability Assessment in the Tox21 HCT-116 p53 Agonism Beta-lactamase Assay, Phase 4 (AID 2283597);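 note: hits lower the luminescence signal meaning cytotoxicity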
Summary of the method: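 Compound exposure of HCT116 cells lasts 16 h at 37C, 5% CO2, with DMSO stocks diluted 217-fold. Cellular ATP is then quantified by CellTiter-Glo luminescence after 30 min at room temperature.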

[5] = biological target: Cellular tumor antigen p53 (Homo sapiens) (UniProt P04637); assay: TOX21_p53_BLA_p4_ratio: Tox21 HCT-116 p53 Agonism Beta-lactamase Assay, Ratio, Phase 4 (AID 2283601)
Summary of the method: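 HCT116 cells carrying an inducible beta-lactamase reporter were plated at 4000 cells/well, rested 5 h, then exposed to compounds in DMSO (217-fold dilution) for 16 h at 37C. CCF4-AM substrate was loaded 2 h at room temperature; 460/530 nm emission ratio scored gain-of-signal versus DMSO.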

[6] = biological target: Cellular tumor antigen p53 (Homo sapiens) (UniProt P04637); assay: TOX21_p53_BLA_p5_ratio: Tox21 HCT-116 p53 Agonism Beta-lactamase Assay, Ratio, Phase 5 (AID 2283599)
Summary of the method: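 HCT-116 cells carrying a p53-inducible beta-lactamase reporter were seeded at 4000 cells/well and dosed after 5 h with compound in DMSO (217-fold dilution). After 16 h at 37C, CCF4-AM substrate was added for 2 h, and the 460/530 nm emission ratio was scored as gain-of-signal versus DMSO.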

[7] = TOX21_p53_BLA_p5_viability: Viability Assessment in the Tox21 HCT-116 p53 Agonism Beta-lactamase Assay, Phase 5 (AID 2283600)
Summary of the method: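 Counter-readout for cytotoxicity: ATP-dependent luminescence from CellTiter-Glo, read in the beta-lactamase wells after 30 min at RT, following a 16 h compound exposure at 37C.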

[8] = test system: Thyroperoxidase (TPO), gene 54314; assay: CCTE_Simmons_AUR_rTPO: CCTE's Amplex UltraRed Assay for Thyroperoxidase (TPO) Inhibition, Simmons Lab (AID 2283662);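 for AC50: potency for loss of signal meaning inhibition of peroxidase activity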
Summary of the method: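 Cell-free peroxidase activity assay using rat thyroid gland microsomes with excess H2O2 (300 uM) and 25 uM Amplex UltraRed. Compounds tested from 5 nM to 87.5 uM; fluorescence measured after 30 min at 37C, analysed relative to DMSO baseline.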

[9] = CCTE_Simmons_CellTiterGLO_HEK293T: Viability Assessment in CCTE's Assays for Thyroperoxidase (TPO) Inhibition, Simmons Lab (AID 2283665);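 for AC50: cells exposed to compound for 24 h before readout; actives reduce ATP signal below DMSO vehicle meaning cytotoxicity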
Summary of the method: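 HEK293T cells in DMEM with 1% FBS, dosed 24 h at 37C with 8 concentrations, 5 nM–87.5 uM final, 0.5% DMSO. ATP measured by CellTiter Glo luminescence; loss of signal vs DMSO, three biological replicates.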

Measured: AC50

Cellular tumor antigen p53 (Homo sapiens), sequence (P04637 whole entry, looked up): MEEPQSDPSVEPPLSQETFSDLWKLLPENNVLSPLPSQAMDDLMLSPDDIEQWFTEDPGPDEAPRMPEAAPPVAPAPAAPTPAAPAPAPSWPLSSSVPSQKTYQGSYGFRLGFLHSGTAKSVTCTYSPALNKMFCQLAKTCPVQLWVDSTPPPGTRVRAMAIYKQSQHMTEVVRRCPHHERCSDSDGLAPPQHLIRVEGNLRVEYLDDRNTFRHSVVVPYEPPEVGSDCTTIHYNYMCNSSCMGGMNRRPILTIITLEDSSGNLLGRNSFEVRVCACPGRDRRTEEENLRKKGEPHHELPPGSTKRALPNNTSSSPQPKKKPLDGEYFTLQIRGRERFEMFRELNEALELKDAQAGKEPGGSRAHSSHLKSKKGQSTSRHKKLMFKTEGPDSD

CNC(=S)N(C)C
inactive: [1] | [2] | [3] | [4] | [5]

CN(C)c1ccc(N=Nc2ccccc2C(=O)O)cc1
inactive: [1] | [6]
active: [2] 75 µM | [4] 68 µM | [7] 75.8 µM

CCC(C)(C)C1CCCCC1OC(C)=O (centres undefined)
not listed: [4] | [8] | [9]
inactive: all other assays above

C=C(C)[C@@H]1CCC2=CCC[C@@H](C)[C@]2(C)C1
inactive: [1] | [2] | [4] | [6]

NC(=O)OCC(COC(N)=O)c1ccccc1
not listed: [4] | [8] | [9]
inactive: all other assays above

CC/C=C\CCOC(=O)CCCCC
inactive: [1] | [2] | [3] | [6]

O=C1CCCCCCCCCCCCCCCO1
inactive: [1] | [2] | [3] | [7] | [5]

Cc1cccc(OCCOc2cccc(C)c2)c1
inactive: [1] | [2] | [3] | [5]

Cc1cc(C)c(C)c(C)c1
inactive: [1] | [2] | [3] | [4] | [5]

CCC(C)OC(=O)c1ccc(O)cc1 (centres undefined)
inactive: [1] | [2] | [3] | [7] | [5]

CC(=O)Oc1ccc(C)cc1
not listed: [4] | [8] | [9]
inactive: all other assays above

O=C(/C=C/C=C/c1ccc2c(c1)OCO2)N1CCCCC1
inactive: [1] | [2] | [4] | [6] | [5]

C=CCCCCCCCCC(=O)OCCCC
inactive: [1] | [2] | [3] | [6] | [7]

Nc1cccc(C(F)(F)F)c1
inactive: [1] | [2] | [3] | [4] | [5]

CCCC(=O)OCc1ccccc1
inactive: [1] | [2] | [3] | [7]

Cc1cc(C)c(C)c(O)c1
inactive: [1] | [2] | [4] | [6]

O=C(O)CCCCCCCCCC(=O)O
inactive: [1] | [2] | [3] | [6] | [7]

Cc1c(C)c([N+](=O)[O-])c(C(C)(C)C)c([N+](=O)[O-])c1C
inactive: [1] | [2] | [4] | [6]

CC(C)=CCC/C(C)=C\C#N
not listed: [4] | [8] | [9]
inactive: all other assays above

O=C1C(N(CO)C(=O)NCO)N(CO)C(=O)N1CO (centres undefined)
inactive: [1] | [2] | [3] | [7]

ON(Cc1ccccc1)Cc1ccccc1
inactive: [1] | [2] | [3] | [7]

Cc1ccc2c(c1)C(=O)c1ccccc1C2=O
inactive: [1] | [2] | [3] | [6] | [7]

O=S(=O)(O)c1ccccc1C=Cc1ccc(-c2ccc(C=Cc3ccccc3S(=O)(=O)O)cc2)cc1
active: [6] 11.4 µM | [5] 11.4 µM | [8] 44.4 µM
not listed: [4]
inactive: all other assays above

CC1=Nc2ccc3ccccc3c2C1(C)C
not listed: [4] | [8] | [9]
inactive: all other assays above

CCN(CCC#N)c1ccc(N=Nc2c(Cl)cc([N+](=O)[O-])cc2Cl)cc1
active: [8] 37.9 µM | [9] 41.8 µM
not listed: [5] | [6]
inactive: all other assays above

CCCCCCCCO[C@@H]1O[C@H](CO)[C@@H](O)[C@H](O)[C@H]1O
inactive: [1] | [2] | [3] | [6] | [5]

Cc1cccc(C(=O)O)c1
inactive: [1] | [2] | [3] | [4] | [5]

NC(=O)c1ccccc1O
not listed: [4] | [8] | [9]
inactive: all other assays above

C=CC(=O)OCCOC(=O)C=C
not listed: [4] | [8] | [9]
inactive: all other assays above

CCCCCCCCCCCCCOP(=O)(O)O
inactive: [1] | [4] | [5] | [8]
active: [2] 72.2 µM | [3] 86.8 µM | [9] 79.1 µM

CCCCCCC1(C)CCC(=O)O1 (centres undefined)
inactive: [1] | [2] | [3] | [4] | [5]

O=S(=O)(O)CC(O)CCl (centres undefined)
inactive: [1] | [2] | [3] | [5]

C=C[Si](OC(C)=O)(OC(C)=O)OC(C)=O
not listed: [4] | [8] | [9]
inactive: all other assays above

c1c[nH]cn1
inactive: [1] | [2] | [3] | [5]

Nc1ccc(-c2ccc(F)cc2)cc1
inactive: [1] | [2] | [3] | [4] | [5]

CC=CC(=O)N(CC)c1ccccc1C
inactive: [1] | [3] | [4] | [6]
